# Results as given in PubChem BioAssay AID651818 (Broad Institute, 2012).
# Entries with a potency or affinity are not part of this list. Inconclusive results are not listed. The source made the active and inactive calls. No stated cut-off is given here; in the data, inconclusive means activity change below about -55%; inactive means above that.
# Assay: intracellular Trypanosoma cruzi inhibitors in host cells – cell-based, plate reader, cherry-pick samples, set 3, dose response (AID 651818)
# Conditions: series mostly up to 10 µM
row,Structure (SMILES),outcome
1,C[C@@H]1CN([C@@H](C)CO)C(=O)c2cccc(NS(=O)(=O)c3ccccc3)c2O[C@@H]1CN(C)CC1CC1,inactive
2,CC(C)NC(=O)Nc1cccc2c1O[C@@H](CN(C)Cc1ccc(C(F)(F)F)cc1)[C@@H](C)CN([C@H](C)CO)C2=O,inactive
3,COc1ccc(S(=O)(=O)N(C)C[C@H]2Oc3c(NS(=O)(=O)c4ccc(F)cc4)cccc3C(=O)N([C@H](C)CO)C[C@H]2C)cc1,inactive
4,Cc1cc(C(=O)Nc2cccc3c2O[C@@H](CN(C)C(=O)Nc2ccccc2)[C@@H](C)CN([C@H](C)CO)C3=O)n(C)n1,inactive
5,CC(C)NC(=O)Nc1cccc2c1O[C@H](CN(C)Cc1ccc3c(c1)OCO3)[C@@H](C)CN([C@H](C)CO)C2=O,inactive
6,C[C@@H]1CN([C@@H](C)CO)C(=O)c2cccc(NC(=O)c3cnccn3)c2O[C@H]1CN(C)CC1CC1,inactive
7,Cc1ccc(S(=O)(=O)Nc2cccc3c2O[C@H](CN(C)CC2CCCCC2)[C@@H](C)CN([C@H](C)CO)C3=O)cc1,inactive
8,C[C@H](CO)N1C[C@H](C)[C@H](CN(C)S(C)(=O)=O)Oc2c(NS(=O)(=O)c3ccc(Cl)cc3)cccc2C1=O,inactive
9,C[C@@H]1CN([C@H](C)CO)C(=O)c2cccc(NC(=O)c3ccncc3)c2O[C@@H]1CN(C)Cc1ccc(C(=O)O)cc1,inactive
10,C[C@H](CO)N1C[C@H](C)[C@@H](CN(C)Cc2ccccc2)Oc2c(NS(C)(=O)=O)cccc2C1=O,inactive
11,C[C@H](CO)N1C[C@H](C)[C@H](CN(C)Cc2ccc3c(c2)OCO3)Oc2c(NC(=O)Nc3ccc(F)cc3)cccc2C1=O,inactive
12,C[C@@H]1CN([C@H](C)CO)C(=O)c2cccc(NS(=O)(=O)c3cn(C)cn3)c2O[C@@H]1CN(C)Cc1ccncc1,inactive
13,C[C@@H]1CN([C@@H](C)CO)C(=O)c2cccc(NS(C)(=O)=O)c2O[C@H]1CN(C)C(=O)NC1CCCCC1,inactive
14,C[C@@H]1CN([C@@H](C)CO)C(=O)c2cccc(NS(=O)(=O)c3cn(C)cn3)c2O[C@H]1CN(C)C(=O)Nc1ccc2c(c1)OCO2,inactive
15,Cc1noc(C)c1NC(=O)Nc1cccc2c1O[C@@H](CN(C)Cc1ccc(-c3ccccc3)cc1)[C@@H](C)CN([C@@H](C)CO)C2=O,inactive
16,COc1ccc(NC(=O)N(C)C[C@H]2Oc3c(NC(=O)C4CCOCC4)cccc3C(=O)N([C@H](C)CO)C[C@@H]2C)cc1,inactive
17,C[C@H](CO)N1C[C@H](C)[C@@H](CN(C)S(=O)(=O)c2ccc(F)cc2)Oc2c(NC(=O)c3cnccn3)cccc2C1=O,inactive
18,C[C@H](CO)N1C[C@H](C)[C@@H](CN(C)Cc2ccc3c(c2)OCO3)Oc2c(NS(=O)(=O)c3ccc(Cl)cc3)cccc2C1=O,inactive
19,CC(C)NC(=O)N(C)C[C@@H]1Oc2c(NS(=O)(=O)c3ccc(F)cc3)cccc2C(=O)N([C@H](C)CO)C[C@@H]1C,inactive
20,Cc1noc(C)c1S(=O)(=O)N(C)C[C@@H]1Oc2c(NS(=O)(=O)c3cn(C)cn3)cccc2C(=O)N([C@H](C)CO)C[C@@H]1C,inactive
21,COc1ccc(NC(=O)N(C)C[C@H]2Oc3c(NC(=O)C4CCCCC4)cccc3C(=O)N([C@H](C)CO)C[C@@H]2C)cc1,inactive
22,C[C@@H]1CN([C@@H](C)CO)C(=O)c2cccc(N(C)C)c2O[C@H]1CN(C)Cc1ccc2c(c1)OCO2,inactive
